Reference: PubChem BioAssay (NCI)
About 83,000 compounds went through this panel and 20% of them were active in at least one assay; those are over-represented in the sample as a whole.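 Plates (96-well) were seeded with cells, treated with compound at one concentration, and incubated for 48 hours before percent growth was determined.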 A number with no mark means an inactive call. The source made the active and inactive calls. Rule for the calls: active = growth percent below 10; inactive = the rest.

System: HL-60(TB) leukemia
Experiment: NCI-60 one-dose screen, 48 h (100 = growth as untreated, 0 = no growth, -100 = all killed)
Conditions: 10 µM unless noted

SMILES	growth
CC1=C([Se]CC(OC(=O)CC[Se]c2ccccc2)C(=O)NC(C)(C)C)C(=O)c2ccccc2C1=O (stereo not given)	-43.2% (active)
C[C@@H]1C=C2C(=O)O[C@@H]3CC[C@H](C1)[C@]23O	72.4%
COC(=O)[C@@H]1[C@H](O)[C@H](C)[C@H](O)[C@@](C)(O)/C=C\C=C(C)C(=O)Nc2c(C)c(OC(C)=O)c3c(c2O)C(=O)C(C)=C2OCOC(=C23)C(C)=C[C@@](C)(O)[C@H](O)[C@@H](C)[C@H]1OC(C)=O	71.2%
CN(C)CN1CCN(c2ccc3nc(-c4ccc5nc(-c6ccc(C(F)(F)F)cc6)[nH]c5c4)[nH]c3c2)CC1	59.6%
Oc1ccc(Cl)cc1-c1cc(-c2ccc(Cl)cc2)n[nH]1	60.4%
Cc1ccc(/C=C/C(=O)c2cccc(OCCCOc3cccc(C(=O)/C=C/c4ccc(C)cc4)c3)c2)cc1	57.6%
COc1ccc(/C=C2\CCC3C(CCCC34OCCO4)C2=O)cc1 (stereo not given)	78.3%
Cc1cc2nc(CN)[nH]c2cc1C	96.6%
COc1cccc(-c2[nH]c(=S)ncc2C(=O)c2ccccc2)c1	78.2%
C=C(C)[C@@H]1CC[C@]2(COC(=O)c3ccccc3C(=O)O)CC[C@]3(C)[C@H](CC[C@@H]4[C@@]5(C)CCCNC(C)(C)[C@@H]5CC[C@]43C)[C@@H]12	6.45% (active)
COc1cccc(C2C(C#N)=C(N)Oc3cc(OCCCCCC[P+](c4ccccc4)(c4ccccc4)c4ccccc4)ccc32)c1 (stereo not given)	-39.6% (active)
N=C(N)N=Nc1ccc(NN=C(N)N)cc1	101%
N#Cc1nc(-c2ccc(Cl)cc2)oc1S(=O)(=O)N1CCN(c2ccc(F)cc2)CC1	66.3%
C=C(CBr)[C@@H]1CC[C@]2(C(=O)O)CC[C@]3(C)[C@H](CC[C@@H]4[C@@]5(C)CCC(=O)C(C)(C)[C@@H]5CC[C@]43C)[C@@H]12	71.7%
CCN1C(=O)N(CC)C2NC(SC)=NC21 (stereo not given)	103%
COc1cc(N=Nc2ccc(N)cc2)c(OC)cc1N=Nc1ccccc1.[Cl][Zn][Cl]	73.5%
CCOC(=O)c1c(C)nc2ccccc2c1/C=C/c1ccc(OC)cc1	83.3%
c1ccc(-c2cc3n4c(-c5ccccc5)nn(-c5ccccc5)c4cnc-3n2)cc1	120%
CCN(CC)CCOc1ccc(C2=C(c3ccccc3)CCc3cc(OC)ccc32)cc1	-54.4% (active)
CC(C)(C)c1cc(-c2nc3ccc(N4CCN(CCO)CC4)cc3[nH]2)cc(C(C)(C)C)c1O	63.5%

SMILES	growth
O=C(CCc1nnc2sc(-c3ccccc3)nn12)c1nc2ccccc2[nH]1	105%
Cc1ccnc(Nc2ccc([N+](=O)[O-])c(NCCN3CCOCC3)n2)c1	-14.9% (active)
CC1=C(/C=C/C(C)=C/C=C/C(C)=C/C(=O)Nc2ccc(O)cc2)C(C)(C)CCC1	-32.3% (active)
O=C(Oc1ccc(CCl)cc1)c1ccccc1	-44.6% (active)
CC(C)(C)c1ccc(S(=O)(=O)N[C@H]2CC[C@H]3[C@@H]4CCc5cc(O)ccc5[C@H]4CC[C@]23C)cc1	23%
COc1ccc(SC2c3ccc(C)cc3Oc3nc(N)c(C#N)c(N)c32)cc1 (stereo not given)	-53.4% (active)
CCOC(=O)N1CCc2c(sc3nc4nc[nH]n4c(=O)c23)C1	103%
C=C(C)[C@@H]1CC[C@]2(C(=O)OC)CC[C@]3(C)[C@H](CC[C@@H]4[C@@]5(C)C/C(=C/c6cccc(I)c6)C(=O)C(C)(C)[C@@H]5CC[C@]43C)[C@@H]12	97.6%
Cc1[nH]c(-c2nc3ccccc3[nH]2)c(C)c1C(=O)NNc1ccc(Cl)cc1	103%
COc1cc(-c2nn(-c3cccc(NC(=O)CCN4CCN(C)CC4)c3)cc2-c2ccncc2)ccc1Cl	-24.5% (active)
CCCCC/C(C)=N\NC(N)=S	96.5%
COc1ccc(C(c2cc(OC)c(OC)c(OC)c2)n2cncn2)cc1O (stereo not given)	-32.5% (active)
COc1ccc(N=C2C(=Nc3ccc(OC)cc3)N(c3ccc(N(C)C)cc3)C(=S)N2c2ccc(OC)cc2)cc1	24.6%
CC1(C)O[C@H]2OC3CCC(=O)CC3(O)[C@H]2O1 (stereo not given in full)	102%
Cc1nc2sc(C(=O)Nc3cccc4ccccc34)c(N)c2cc1C(O)c1ccccc1 (stereo not given)	-55.1% (active)
COc1cc(-c2nn(-c3cccc(NC(=O)NCCNS(=O)(=O)c4ccc(Cl)cc4)c3)cc2-c2ccncc2)ccc1Cl	1.37% (active)
CCNc1ccc2ccccc2c1N=Nc1ccc(N=Nc2ccccc2)cc1	108%
Nc1ccc(N=Nc2ccc(S(=O)(=O)O)cc2)c2ccccc12	62.8%
C[C@H]1[C@H](C)CC[C@]2(CO)CC[C@]3(C)C(=CC[C@@H]4[C@@]5(C)Cc6c([nH]c7ccccc67)C(C)(C)[C@@H]5CC[C@]43C)[C@H]12	81.7%
O=C(/C=C\c1ccc2c(c1)OCO2)/C=C/c1ccc2c(c1)OCO2	42.8%
